{"source": "paper PMC13494018", "binders": {"B1": {"name": "design_391_ca6baf5d-2451-47ba-bffc-fc886679966a_2349_dldesign_0_cycle1_af2pred (protein)", "chain": "NQAKLAEVFARAQEVIKRREEVRKRAEELSEEKREKVLKLLEESTKYLQEAFRAIAKGDAENAKKYVDKAEKLVEEAEKA"}, "B2": {"name": "design_486_d4f32670-1303-4d79-8413-1b14cb3eff50_4_dldesign_0_cycle1_af2pred (protein)", "chain": "REEKVEEARRLAQRALNAASKAVVGITSGSLSPEEIQALIDEATEALERAKELAPYATPAVREAIELAEALLQQAKEL"}, "B3": {"name": "design_391_ca6baf5d-2451-47ba-bffc-fc886679966a_1760_dldesign_0_cycle1_af2pred (protein)", "chain": "KEETQRVMVEATRVINRVAALVIAHPELTEAAALIQQALALLEQAKELLEAGEEEKALELAKQALELAKKALEIAESAL"}, "B4": {"name": "design_486_d4f32670-1303-4d79-8413-1b14cb3eff50_103_dldesign_0_cycle1_af2pred (protein)", "chain": "AEAEEFAEKAKEKAKEAVKVYAKDPEAGAAKLNALQAEAARKAIADPRYNPALAAVVEEALKANEVAKAA"}, "B5": {"name": "design_391_ca6baf5d-2451-47ba-bffc-fc886679966a_1789_dldesign_0_cycle1_af2pred (protein)", "chain": "DALAQAIAQIKEMGDIALALAQDALANPAIAAGAIRAAQSLVKHMLALGKAAGPEAAAVAEKEAAKVNAAIAQAKAA"}, "B6": {"name": "design_391_ca6baf5d-2451-47ba-bffc-fc886679966a_2026_dldesign_0_cycle1_af2pred (protein)", "chain": "AAKEALEKAKEKAEEIKAIADDVAKKAAAGTITPEEVAAALAKAIELAKEASEYLKEVPEAEAEEIAREVNAAMAKLNKAAVKALA"}, "B7": {"name": "design_486_d4f32670-1303-4d79-8413-1b14cb3eff50_30_dldesign_0_cycle1_af2pred (protein)", "chain": "AAAARAKAGVYTGEGFEKVREGERLRREGDPRAVEEYEEAAKLFEKAAEYYAQVNPGAAAGVAAMAKQVRERAEEYREEL"}, "B8": {"name": "design_391_ca6baf5d-2451-47ba-bffc-fc886679966a_2408_dldesign_0_cycle1_af2pred (protein)", "chain": "SAAAVAAALAAAEASVKTAERFAEEAEKAVDDPERATRLGESARQNIEVALALADDAAATDPAAAPKAAEIKKRAEEVRKRIEEVLKK"}, "B9": {"name": "design_391_ca6baf5d-2451-47ba-bffc-fc886679966a_2271_dldesign_0_cycle1_af2pred (protein)", "chain": "AAAEKEKEAEAKELFEKARKLAAEAAKLAVKAVGLSEEAYQLANEALQYAIEALEIVSAGEDLEKAKELLEKAQEKLKKATELVKKL"}, "B10": {"name": "design_391_ca6baf5d-2451-47ba-bffc-fc886679966a_1764_dldesign_0_cycle1_af2pred (protein)", "chain": "DPLEEALKEFEEALKLARELAEAVAALNPEEGERAREAIKEAEKRAKEALKLSPEEAAKAIREIRNELMRRVMREGARALAAA"}, "B11": {"name": "design_391_ca6baf5d-2451-47ba-bffc-fc886679966a_2108_dldesign_0_cycle1_af2pred (protein)", "chain": "TAAAALAAAKAALATAKAAGLPARYLEMAEAALAVATSAAASGDPAHQKAALAFSSAVLAAIEAEAAKRA"}, "B12": {"name": "design_391_ca6baf5d-2451-47ba-bffc-fc886679966a_1932_dldesign_0_cycle1_af2pred (protein)", "chain": "AQANAELTLRTLEAAGRAALALARASDAETAARILDAFRKTSAVLIESGAAAGPEAAKKVKELADKYLAELEAIVAAKAAEAA"}, "B13": {"name": "design_486_d4f32670-1303-4d79-8413-1b14cb3eff50_34_dldesign_0_cycle1_af2pred (protein)", "chain": "AAEKAIKVLEEAKKEAAKDPGDGKAAIEAIEKAIEAVKANPNNAGIGQAMVILAEAAAKASPKTRAVLSKAIAELSQVAI"}, "B14": {"name": "design_391_ca6baf5d-2451-47ba-bffc-fc886679966a_2255_dldesign_0_cycle1_af2pred (protein)", "chain": "DPLLAAARAVAAAALAAVRDGAARGAEAAEQALTFALNLLAAQARRAERELAGDPALRARVLAILDAARAEVRALGEALIAAAR"}, "B15": {"name": "design_391_ca6baf5d-2451-47ba-bffc-fc886679966a_1909_dldesign_0_cycle1_af2pred (protein)", "chain": "VGLAKAAELAVESAKQAVEQAEALAKAGKDPKQALALTDQAKLAADTAKAIAKQVEKEDPEKGKKLKEEAEKVKKKAEEVEKKIK"}, "B16": {"name": "design_391_ca6baf5d-2451-47ba-bffc-fc886679966a_1601_dldesign_0_cycle1_af2pred (protein)", "chain": "STLQELVDAAKEALAAAGELYRLDPERGEALRKQVWALLIAGLRDPATAAADKAKIEALKAEAEALVAELK"}, "B17": {"name": "design_486_d4f32670-1303-4d79-8413-1b14cb3eff50_66_dldesign_0_cycle1_af2pred (protein)", "chain": "AEAEAAAEAAAAAARAAAAAGDFATAVAITTTFAAANPALAWRVANAALAAFSQAARDPATAAAANAAMAAVVDTLRALSS"}, "B18": {"name": "design_391_ca6baf5d-2451-47ba-bffc-fc886679966a_2389_dldesign_0_cycle1_af2pred (protein)", "chain": "GKEEEAKEAVERARELAKKMIEEAEKAAKEDLGKAIEVLKKGNEELLELAEEAEELDPEAGEEIRELATQAISEAVKKMVAIQLAK"}, "B19": {"name": "design_391_ca6baf5d-2451-47ba-bffc-fc886679966a_2338_dldesign_0_cycle1_af2pred (protein)", "chain": "AEAAKQAALNTAGILAATVGAEAAAAAGLEAITVYGASIGDVLKATTTIASATSPQARANATRAVALISRALIAS"}}, "note": "Values without a mark were called inactive. No rule for the calls is given here."}
{"target": "CD276, Q5ZPR3", "sequence (Q5ZPR3 whole entry)": "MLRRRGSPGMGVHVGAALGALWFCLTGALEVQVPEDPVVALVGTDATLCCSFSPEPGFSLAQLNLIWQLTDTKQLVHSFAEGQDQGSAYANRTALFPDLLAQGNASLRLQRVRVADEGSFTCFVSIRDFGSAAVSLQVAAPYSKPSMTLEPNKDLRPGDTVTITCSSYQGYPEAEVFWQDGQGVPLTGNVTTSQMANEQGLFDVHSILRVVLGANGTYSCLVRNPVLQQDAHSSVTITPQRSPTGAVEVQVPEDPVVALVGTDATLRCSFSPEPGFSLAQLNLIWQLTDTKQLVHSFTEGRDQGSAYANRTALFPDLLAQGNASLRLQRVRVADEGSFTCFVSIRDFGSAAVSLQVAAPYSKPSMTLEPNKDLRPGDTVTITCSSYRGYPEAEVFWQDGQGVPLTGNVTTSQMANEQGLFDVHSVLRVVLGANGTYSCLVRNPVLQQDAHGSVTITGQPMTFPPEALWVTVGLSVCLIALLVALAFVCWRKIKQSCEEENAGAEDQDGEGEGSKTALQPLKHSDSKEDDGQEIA"}
{"binder": "B1", "binding in a display sort": "not found"}
{"binder": "B2", "binding in a display sort": "not found"}
{"binder": "B3", "binding in a display sort": "not found"}
{"binder": "B4", "binding in a display sort": "not found"}
{"binder": "B5", "binding in a display sort": "not found"}
{"binder": "B6", "binding in a display sort": "not found"}
{"binder": "B7", "binding in a display sort": "not found"}
{"binder": "B8", "binding in a display sort": "not found"}
{"binder": "B9", "binding in a display sort": "not found"}
{"binder": "B10", "binding in a display sort": "not found"}
{"binder": "B11", "binding in a display sort": "not found"}
{"binder": "B12", "binding in a display sort": "not found"}
{"binder": "B13", "binding in a display sort": "not found"}
{"binder": "B14", "binding in a display sort": "not found"}
{"binder": "B15", "binding in a display sort": "not found"}
{"binder": "B16", "binding in a display sort": "not found"}
{"binder": "B17", "binding in a display sort": "not found"}
{"binder": "B18", "binding in a display sort": "not found"}
{"binder": "B19", "binding in a display sort": "not found"}
